Experimental data published in the supplement of paper PMC6555819.

Experiments:
Experiment in all cases: PBM binding z-score (relative to random genomic background probes); higher = stronger binding; sequences stand for … in GC…GCGATTGACAGCGTAGAATGAAGG
[1] = system: PPARg:RXRa DBDmut IVT, anti-RXR (DBD mutation: RXRa K156A/R161A, NR concentration 270 nM, RXRa partner concentration 90 nM)
Outline: (§1)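 Custom Agilent 4×180K protein-binding microarrays carried double-stranded probes. Their 34-nt variable regions held direct-repeat seeds, single-nucleotide variants, half-site ablations and random human genomic background sequences. Arrays were incubated 1 h with ligand-free nuclear receptor dimers in PBS pH 7.4, 2% milk, 0.02% Triton X-100, 1 mM DTT, 0.2 mg/mL BSA and 0.4 mg/ml salmon testes DNA. Antibodies against each partner (one per run) detected binding, and scanned fluorescence was regression-normalized. Binding z-scores use random background probes as reference.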

[2] = system: PPARg:RXRa IVT, anti-PPARg (NR concentration 270 nM, RXRa partner concentration 90 nM)
Outline: as §1

[3] = system: PPARg DBDmut:RXRa IVT, anti-PPARg (DBD mutation: PPARg1 K132A/R137A, NR concentration 270 nM, RXRa partner concentration 90 nM)
Outline: as §1

[4] = system: PPARg DBDmut IVT, anti-PPARg (DBD mutation: PPARg1 K132A/R137A, NR concentration 270 nM)
Outline: as §1

[5] = system: PPARg homodimer (NR concentration 180 nM)
Outline: as §1

[6] = system: PXR:RXRa (NR concentration 270 nM, RXRa partner concentration 90 nM)
Outline: as §1

[7] = system: PXR homodimer (NR concentration 270 nM)
Outline: as §1

[8] = system: RARa:RXR (NR concentration 270 nM, RXRa partner concentration 90 nM)
Outline: as §1

[9] = system: RARa homodimer (NR concentration 270 nM)
Outline: as §1

[10] = system: RARb:RXRa (NR concentration 270 nM, RXRa partner concentration 90 nM)
Outline: as §1

[11] = system: RARb homodimer (NR concentration 270 nM)
Outline: as §1

[12] = system: RARg:RXRa (NR concentration 270 nM, RXRa partner concentration 90 nM)
Outline: as §1

[13] = system: RARg homodimer (NR concentration 270 nM)
Outline: as §1

[14] = system: RXRa DBDmut IVT, anti-RXR (DBD mutation: RXRa K156A/R161A, NR concentration 90 nM)
Outline: as §1

[15] = system: RXRa homodimer (NR concentration 180 nM)
Outline: as §1

[16] = system: THRa:RXRa (NR concentration 90 nM, RXRa partner concentration 90 nM)
Outline: as §1

[17] = system: THRa homodimer (NR concentration 90 nM)
Outline: as §1

[18] = system: VDR:RXRa (NR concentration 270 nM, RXRa partner concentration 90 nM)
Outline: as §1

[19] = system: VDR homodimer (NR concentration 270 nM)
Outline: as §1

| Sequence | PBM binding z-score [1] | PBM binding z-score [2] | PBM binding z-score [3] | PBM binding z-score [4] | PBM binding z-score [5] | PBM binding z-score [6] | PBM binding z-score [7] | PBM binding z-score [8] | PBM binding z-score [9] | PBM binding z-score [10] | PBM binding z-score [11] | PBM binding z-score [12] | PBM binding z-score [13] | PBM binding z-score [14] | PBM binding z-score [15] | PBM binding z-score [16] | PBM binding z-score [17] | PBM binding z-score [18] | PBM binding z-score [19] |
| --- | --- | --- | --- | --- | --- | --- | --- | --- | --- | --- | --- | --- | --- | --- | --- | --- | --- | --- | --- |
| TCTGCTAGGTCAACCATGGTCAGCTAATCTGCTA | 4.75 | 4.6 | -0.545 | -0.0168 | 1.65 | 2.47 | -0.872 | 2.3 | -0.434 | 4.21 | 3.53 | 4.4 | 5.7 | 1.05 | 3.24 | 3.78 | 1.03 | 2.27 | -0.484 |
| AACTCTAGGTAAGACTCAGTTCAGTGAAGAACGC | 1.6 | 0.848 | 0.278 | -0.04 | 0.345 | 0.534 | 0.651 | 0.155 | 0.797 | 0.272 | 0.462 | -0.177 | 0.0668 | 0.487 | -0.128 | 0.636 | 0.228 | 0.138 | 1.15 |
| ATCGAAAGGACGTGAGGTGAGTATACAGAAAGGC | -0.822 | 0.152 | 1.3 | 0.397 | 0.165 | -0.361 | -0.0869 | 0.0924 | 0.0832 | 1.09 | 0.895 | 0.703 | 1.12 | -0.854 | 0.282 | 1.89 | 0.987 | -0.301 | 0.126 |
| ATATGTAGGTTATCGGGTCGTTCAGTTTGCGCAT | 7.3 | 6.87 | 1.68 | 1.58 | 1.6 | 1.91 | 2.09 | 1.62 | 1.26 | 1.42 | 1.68 | 1.39 | 1.28 | 1.06 | 1.57 | 1.93 | 1.55 | 3.89 | 2.55 |
| TGAATGAGGTCATAAGATCAGGGAACGTTGCAAA | 4.55 | 5.82 | 2.51 | 1.96 | 1.71 | 4.37 | 0.734 | 5.17 | 0.421 | 4.55 | 3.34 | 5.65 | 5 | 3.74 | 5.88 | 3.85 | 2.43 | 4.71 | 3.77 |
| CCTCGCAGGACAACAGGAGGTCAGAGCTGCCAGA | -0.0217 | 0.0775 | -0.749 | -0.93 | 1.52 | 1.89 | 0.261 | 2.26 | -0.0612 | 2.28 | 3.19 | 2.79 | 2.57 | 0.186 | 1.86 | 2.51 | 0.912 | 1.42 | 1.05 |
| CCTCGGCGGACAGAAGGTCAGAGCTGTCCGCTTT | -0.348 | -0.163 | -2.18 | -2.03 | 0.787 | 1.26 | -0.667 | 1.57 | -0.497 | 2.52 | 2.77 | 2.53 | 1.99 | -0.44 | 1.64 | 1.05 | -0.714 | 0.473 | -0.703 |
| CCGACTAGGGCAGAAAGGTTACCATACCATCCGG | 2.95 | 2.6 | -0.185 | -0.946 | 1.12 | 1.24 | -0.00781 | 1.86 | 0.161 | 2.24 | 2.4 | 1.99 | 1.91 | -0.271 | 1.92 | 1.21 | -0.493 | 1.13 | -0.0974 |
| GCATATAGATAATACAAGGTGAAAGTCCGATTGT | 0.0768 | 0.523 | 1.29 | 0.755 | 0.731 | 0.197 | 0.246 | 0.795 | 0.194 | 0.165 | 0.678 | 0.441 | 0.694 | 0.234 | 0.586 | 2.26 | 0.964 | 0.152 | 0.0275 |
| TCATATAGGTAATACAGGTGAAACTCGGCATCTA | 4.14 | 3.73 | 1.2 | 0.856 | 1.01 | 0.879 | 0.269 | 1.17 | 1.3 | 0.809 | 0.77 | 0.826 | 0.818 | 1.45 | 1.1 | 1.23 | 0.391 | 1.37 | 0.169 |
| GATACAGGGTCAAGGCCAGAGAACGCGTATTGAT | 2.63 | 3.9 | 1.58 | -0.524 | 2.6 | 3.71 | 0.476 | 4.41 | 1.07 | 4.49 | 3.34 | 5.35 | 5.23 | 2.64 | 6.11 | 3.3 | 1.3 | 3.99 | 1.59 |
| CAAACTAGGTCACGAAAGCTCAAAGTCGAATGAC | 8.36 | 8.78 | 1.59 | 1.7 | 2.09 | 2.01 | -0.0695 | 2.59 | 0.726 | 4.42 | 3.1 | 4.61 | 5.69 | 1.74 | 3.99 | 3.28 | 1.48 | 2.37 | 0.544 |
| CAAACTAGGTCAGAGGTCAAAGTCGAGCCAACCA | 8.29 | 8.85 | 2.06 | 4.69 | 5.7 | 6.37 | 2.49 | 8.36 | 2.29 | 5.18 | 5.04 | 7.59 | 6.79 | 2.96 | 9.16 | 4.3 | 2.24 | 6.04 | 4.21 |
| AGAACGAGGGCACGCTGAGTTGATAGGAGAGTAG | 3.83 | 3.7 | 0.653 | 0.276 | 0.451 | 1.1 | 0.0753 | 0.906 | -0.652 | 2.37 | 1.22 | 1.93 | 1.99 | 1.77 | 1.35 | 1.82 | 0.0402 | 2.04 | 1.76 |
| GAAACAGGGTCAGCTAGAGGCCAGAGTATGGAAA | 2.53 | 3.11 | 0.33 | -0.985 | 3.56 | 3.46 | -0.0723 | 4.93 | 0.262 | 4.14 | 3.26 | 6.78 | 4.43 | 1.52 | 4.28 | 3.13 | 0.117 | 3.64 | 0.821 |
